HEK cytotox: HEK 293 cell cytotoxicity. Potency, µM (top dose mostly 115 µM), for the others: at the highest dose activity change, negative = cytotoxicity, usual class: inhibitors. 6.6% of 94,000 active. HEK 293 viability, ATP luminescence (CellTiter-Glo), 48-72 h; also: % is scaled to controls: 0 for no effect and ±100 for the full control effect; nearly all actives have a fitted effect of over 60% in size
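Cells seeded first (HEK 293, 250 cells/well), then compound added by pintool. Incubation ran 48 or 72 hr at 37 degree Celsius. CellTiter-Glo was added and luminescence imaged after 10 min at room temperature.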
GPT2 inhibitor: blocks human glutamate pyruvate transaminase 2 | Recombinant GPT2, coupled pyruvate oxidase/HRP Amplex Red fluorescence | Potency, µM (series often up to 57.7 µM), without a hit: top-dose activity change, negative = inhibition, actives largely listed as inhibitors | 0.25% of 100,000 active | AID 1671188; also: % is scaled to controls: 0 for no effect and ±100 for the full control effect; nearly all actives have a fitted effect of over 60% in size
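Fluorescence of coupled pyruvate oxidase/HRP/Amplex Red system (50uM Amplex, 30 min, dark) reports pyruvate formed by GPT2. Enzyme reaction: 10ng/uL GPT2, 2mM L-alanine, 250uM a-KG, 30 min room temperature, pH 7.5; 50uM AOA control.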
FLuc inh-1: blocks purified firefly luciferase enzyme activity | P08659 | purified P. pyralis luciferase, luminescence, biochemical | Potency, µM (top dose mostly 115 µM), most hits filed as inhibitors | 2.5% of 76,000 active; also: % is scaled to controls: 0 for no effect and ±100 for the full control effect; nearly all actives have a fitted effect of over 65% in size
Target sequence (P08659 whole entry, looked up): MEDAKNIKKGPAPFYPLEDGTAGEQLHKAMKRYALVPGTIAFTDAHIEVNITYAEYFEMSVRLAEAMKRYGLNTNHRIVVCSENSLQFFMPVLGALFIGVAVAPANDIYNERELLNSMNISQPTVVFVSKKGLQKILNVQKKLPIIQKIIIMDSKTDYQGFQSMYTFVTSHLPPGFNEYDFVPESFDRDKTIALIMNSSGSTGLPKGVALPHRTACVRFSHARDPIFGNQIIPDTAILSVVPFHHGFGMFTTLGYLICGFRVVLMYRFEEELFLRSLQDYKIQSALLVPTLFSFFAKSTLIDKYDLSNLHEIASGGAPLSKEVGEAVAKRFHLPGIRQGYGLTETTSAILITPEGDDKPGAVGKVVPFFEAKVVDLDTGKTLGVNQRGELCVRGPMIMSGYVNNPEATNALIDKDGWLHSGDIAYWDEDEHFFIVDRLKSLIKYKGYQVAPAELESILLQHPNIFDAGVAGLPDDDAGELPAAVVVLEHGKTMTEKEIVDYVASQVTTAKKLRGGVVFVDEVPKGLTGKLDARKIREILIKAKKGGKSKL
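Purified P. pyralis luciferase (10nM final) in 50mM Tris acetate pH 7.5, 10mM Mg acetate, 0.01% Tween-20, 0.05% BSA with 10uM D-luciferin and 10uM ATP. Compounds titrated qHTS. Luminescence imaged on CCD.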
NPR1 antag: blocks ANP-stimulated signaling of human Npr1 receptor. P16066. HEK293 hNpr1 GloSensor cGMP, ANP-stimulated luminescence. Potency, µM (doses to about 46.3 µM), inactives show top-dose activity change, negative = inhibition, most hits filed as inhibitors. 1.6% of 76,000 active; calls by dose curve; also: % is scaled to controls: 0 for no effect and ±100 for the full control effect; nearly all actives have a fitted effect of over 60% in size
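HEK293 cells stably expressing human Npr1 and cGMP GloSensor pGS-40F, loaded 2 h with 2% GloSensor reagent, given compound 30 min at room temperature. Luminescence read before and 20 min after 0.1 nM hNppA.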
NIH3T3 tox: NIH 3T3 cell cytotoxicity | NIH 3T3 viability, CellTiter-Glo ATP luminescence, 48-72 h | Potency, µM (series often up to 96.7 µM), without a hit: top-dose activity change, negative = cytotoxicity, actives largely listed as inhibitors | 4.3% of 94,000 active; also: % is scaled to controls: 0 for no effect and ±100 for the full control effect; nearly all actives have a fitted effect of over 55% in size
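ATP-dependent luminescence (CellTiter-Glo) served as the viability signal for NIH 3T3 cells treated with compound for 48 or 72 hr at 37 °C.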
FLuc SDR no ATP: binders stabilizing firefly luciferase, without ATP; Potency, µM (top dose mostly 32.7 µM), for the others: at the highest dose activation (signal gain), most hits filed as activators; shares compounds with FLuc inh-1; 7.8% of 1,300 active; Purified FLuc-C-HiBiT, Nano-Glo HiBiT luminescence, no ATP; also: nearly all actives have a fitted effect of over 55% in size
FLuc SDR ATP: binders stabilizing firefly luciferase, plus ATP; shares compounds with FLuc inh-1; purified FLuc-C-HiBiT + ATP, HiBiT complementation luminescence; Potency, µM (titrated, usually from 32.7 µM), for inactives: at the top dose activation (gain of signal), usual class: activators; 8.7% of 1,300 active;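 also: signal reports ligand binding via conformational change of the enzyme rather than luciferase catalysis; % of control where 0% means no effect; nearly all actives have a fitted effect of over 55% in size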
FLuc inh-2: firefly luciferase enzyme inhibition; shares compounds with FLuc inh-1; purified FLuc-C-HiBiT enzyme, luciferin luminescence; Potency, µM (series often up to 32.7 µM), for inactives: top-dose activity change, negative = inhibition, usual class: inhibitors; 42% of 1,300 active; AID 1963320; also: % is scaled to controls: 0 for no effect and ±100 for the full control effect; nearly all actives have a fitted effect of over 70% in size
The depositor's hits bear a star; i = inactive; ? = inconclusive; . = no result shown; [ ] = remark or other dose. Hits are enriched below; roughly 10% of the tested compounds scored in any of these assays. Unless noted, calls follow the shape of the dose curve; as a rule, active = well fitted curve in the direction sought with a large enough effect; inconclusive = small, poorly fitted or top-dose-only effect, or another doubt; inactive = no such curve, though single readings can be large; an effect the other way counts as inactive or inconclusive. Potency is read from the fitted curve at half-maximal effect.

SMILES	HEK cytotox	GPT2 inhibitor	FLuc inh-1	NPR1 antag	NIH3T3 tox	FLuc SDR no ATP	FLuc SDR ATP	FLuc inh-2
COc1ccc(NC(=O)C2CCN(c3cc(C(F)(F)F)ncn3)CC2)cc1	-25.4%	1.8%	i	?	-21.1%	.	.	.
Cc1nn(-c2ccc(C(C)C)cc2)c(C)c1[C@@H]1C=C[C@@H](NC(=O)NC(C)C)C1	22.4µM*	-14.0%[88.5 µM]	3.55µM*	31.6µM*	28.2µM*	15.8%[49.3 µM]	19.6%[49.3 µM]	?
O=C(NC[C@H]1Cn2cc(-c3ccc4c(c3)OCCCO4)nc2CO1)c1ccc2c(c1)OCO2	?	0.9%	10µM*	-17.1%	-24.9%	?	?	?
CN(C)c1ccc(C(=O)N2CCC(Oc3nccnc3N(C)C)C2)cc1 (centres undefined)	-24.0%	i	i	-0.3%	-18.7%	.	.	.
CCS(=O)(=O)N(Cc1cccnc1)c1cccc(-c2ccc(C#N)cc2)c1	.	-17.9%	.	.	.	.	.	.
Brc1ccc(-c2nc(-c3ccccn3)no2)o1	.	.	.	.	.	?	?	1.24µM*
CC1=C[C@@H](CNC(=O)C(C)C)[C@H](C(C)C)C[C@H]1Cc1nc2ncccc2[nH]1	-23.3%[172 µM]	-9.3%[88.5 µM]	i	-5.2%[70.6 µM]	?	.	.	.
Cc1ccc(CCNC(=O)CN2CC3CC(C2)[C@H]2CCCC(=O)N2C3)cc1 (some centres undefined)	2.1%	0.1%	i	-2.1%	i	.	.	.
COc1ccc2nc(C[C@@H]3C[C@@H](C(C)C)[C@H](CNC(=O)CCC(=O)O)C=C3C)[nH]c2c1	i	-14.5%[88.5 µM]	i	-1.1%[70.6 µM]	2.0%[174 µM]	.	.	.
Cc1ccc(NC(=O)Nc2ccccc2)c(=O)n1CC(=O)NCC1CCCO1 (centres undefined)	-0.7%	-21.1%	14.1µM*	-12.9%	?	?	?	?
COc1cccc(-c2cn3ncsc3n2)c1	.	.	.	.	.	21.6%	15.8%	?
O=C(Nc1cccc(-c2nnc3n2CCCC3)c1)c1ccco1	12.7%	-4.3%	i	-0.5%	-9.5%	.	.	.
Cc1noc(C)c1-c1cc2cc(CN(C)C)oc2c(Nc2cccnc2)n1	70.8µM*	-0.4%[88.5 µM]	i	-1.0%[70.6 µM]	25.1µM*	.	.	.
Cc1ccc2nc(-c3cccc(NC(=O)CSc4ccc(Cl)cc4)c3)oc2c1	.	.	.	.	.	31.4%	18.1%	?
O=C(Nc1ccc(F)c(Cl)c1)C1CCN(C(=O)c2ncn3c2COC(c2ccccc2)C3)CC1 (centres undefined)	6.8%	i	1.78µM*	?	i	12.6%	0.7µM*	0.989µM*
Cc1cn2nc(C(=O)Nc3ccc(C(=O)NCCc4cccs4)cc3)cc2c(=O)[nH]1	16.4%	i	4.47µM*	-5.7%	4.8%	?	?	8.81µM*
O=C(CCc1cnccn1)N1CCC(CCC(=O)N2CCC(Cc3ccccc3)CC2)CC1	?	-5.1%	i	-13.2%	-23.6%	.	.	.
Cc1cc2c(c(-c3nc4ccccc4s3)c1)OC(CNC(=O)c1occc1C)C2 (centres undefined)	.	.	.	.	.	14.5%	12.0%	?
O=C1c2cnc(-c3ccccc3)nc2OCCN1Cc1ccccc1	?	1.2%[88.5 µM]	11.2µM*	-10.9%[70.6 µM]	?	14.7%[49.3 µM]	9.8%[49.3 µM]	-19.8%[49.3 µM]
COc1ccc(NC(=O)C2CCCN(c3ccnc4ccnn34)C2)cc1 (centres undefined)	?	-11.8%	.	.	?	.	.	.
Cc1ccc(NC(=O)Nc2ccc(C)n(CC(=O)NC(C)c3cccnc3)c2=O)cc1 (centres undefined)	?	i	1.12µM*	-14.7%	-21.3%	7µM*	?	1.57µM*
